The record followed here is PubChem BioAssay AID932 (The Scripps Research Institute Molecular Screening Center, 2007).

Screen size: about 200,000 compounds; about 5,100 (2.5%) were called active. For the sample, actives were picked, then their nearest neighbours and some compounds at random. A number with no mark means an inactive call.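 How the source made its calls: active means activation above the screen-wide mean activation plus 3 SD (cut at about 130% in these data); inactive means the rest.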

This assay is described as follows: potentiators of IFN-gamma driven STAT1 reporter – cell-based, HTS, luciferase reporter, primary screen (AID 932).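 Further: raw ratio to IFN-gamma control signal so 100% means no change and 0% no light.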 The settings on record: NIH 3T3 STAT1-luciferase reporter, luminescence, at 5.5 µM, hits give high values, 100% = IFN-gamma alone, no compound. (Reporter assays use an easily measured gene product as a stand-in for the process of interest.)
For `Cc1ccc([N+](=O)[O-])c(OCCCNCC(C)O)c1` (centres undefined), the activation (% of control) was 101%.

Consider `O=C(Nc1nc2ccccc2s1)c1ccc2c(c1)OCO2`, for which the activation (% of control) is 130% (active). Turning to `O=C(CCCc1ccccc1)NCc1ccccc1`, the activation (% of control) was 108%.

As to `Cc1cccc(C(=O)N2CCCN(C(=O)c3cccc(C)c3)CC2)c1`, the activation (% of control) was 103%. In the case of `O=C1CN(C(=O)COC(=O)c2cnc(Cl)c(Cl)c2)c2ccccc2N1`, the activation (% of control) was 92.8%.

For `O=C1CSC(c2ccccc2)N1c1nc(-c2ccc(Cl)cc2Cl)cs1` (centres undefined), the activation (% of control) is 102%. For `Cc1ccc(/C=C/C(=O)Nc2cc(S(=O)(=O)N3CCCCCC3)ccc2OCC(F)(F)F)o1` the value was 139% (active). `COc1ccc(C2COC(=O)C2=N)c(NC(=O)c2ccccc2)c1` (centres undefined): the activation (% of control) was 107%. Turning to `Cc1cc(Cl)ccc1OCc1nc(-c2ccncc2)no1`, the activation (% of control) is 151% (active). For the compound `CC(C)n1c(=O)[nH]c2cc(C(=O)Nc3ccccc3)ccc21`, the activation (% of control) is 128%. In the case of `COc1ccc(CCNC(=O)COC(=O)/C=C/c2cccs2)cc1OC` it was 90.8%. For `Nc1nc(-c2sc3nc4c(cc3c2N)CCCC4)nc(N2CCOCC2)n1` the value was 153% (active); for `COc1ccc2nc(Nc3nc4cc5c(cc4s3)OCCO5)sc2c1`, 114%; for `Cc1ccccc1-c1nnn(CC(=O)c2ccc(S(=O)(=O)N3CCCC3)cc2)n1`, 96.4%. With `CSc1ncccc1C(=O)Nc1nc2ccc(F)cc2s1`, the activation (% of control) was 123%.

Regarding `COc1ccc(-c2ccc(CCC(=O)O)n2-c2ccc(O)cc2)cc1`, the activation (% of control) is 101%. In the case of `COC(=O)c1nc2ccccc2s1` it was 103%. In the case of `CC(C)Cc1cc(C(=O)Nc2cc(Br)ccc2O)no1`, the activation (% of control) is 101%.

`O=S(=O)(ON(c1ccccc1)S(=O)(=O)c1ccccc1)c1ccccc1`: the activation (% of control) is 105%.

In the case of `O=C(/C=C\NCC(=O)c1ccccc1)c1ccccc1`, the activation (% of control) was 104%. For `O=c1c2c(nc3n1CCCCC3)sc1c(O)cccc12` the value was 104%.

Consider `COc1ccc(/C=N/Nc2nc3ccccc3c(=O)[nH]2)cc1`, for which the activation (% of control) is 155% (active).

For the compound `CC(=O)c1cnc(SCCN2C(=O)c3ccccc3C2=O)nc1C`, the activation (% of control) is 95.5%. In the case of `O=C(CSc1nnc2ccccn12)c1ccccc1` it was 123%; in that of `COc1ccc(CCNC(=O)c2ccc(CS(=O)(=O)c3ccc(Br)cc3)o2)cc1OC`, 84.6%. In the case of `O=C(CSCc1ccccc1)N1CCc2ccccc21` it was 138% (active); in that of `Cc1cccc(NC(=O)Nc2nnc(-c3ccccc3)o2)c1`, 99.5%. For `Cc1cccc(C)c1N1CCN(S(=O)(=O)N2CCCCC2)CC1` the value was 96.7%; for `COC(=O)C1=CN(Cc2ccc(OC)c(OC)c2)C=C(C(=O)OC)C1c1cccs1`, 45.2%; for `CC(=C/c1ccccc1)/C=N/NC(=O)c1cc(C)oc1C`, 117%. Consider `C/C(=C/C(=O)N1CCN(C)CC1)C(=O)O`, for which the activation (% of control) was 88.6%. Regarding `CN1CCN(C(=O)/C(=C\c2ccc3c(c2)OCO3)NC(=O)c2cccs2)CC1`, the activation (% of control) was 98.7%. Take `COC(=O)Nc1nc2ccc(Sc3ccccc3)cc2[nH]1`: the activation (% of control) is 135% (active). For `COc1ccc(Nc2nc(Cl)nc(NCc3ccco3)n2)cc1` the value was 104%; for `Cc1ccccc1-n1cc(CNC(=O)CC2C(=O)NCCN2C/C=C/c2ccccc2)cn1` (centres undefined), 100%. In the case of `COc1ccc(-c2cn3ccsc3n2)cc1` it was 135% (active); in that of `O=C1/C(=C\c2ccccc2Cl)SC(=S)N1CCC(=O)N1CCCc2ccccc21`, 98.2%; in that of `O=C(CN1CCN(c2ccc(O)cc2)CC1)NC1CCCc2ccccc21` (centres undefined), 101%. For `CN(C)/C=C(/C(=O)c1ccc(F)cc1)S(=O)(=O)c1ccc(F)cc1` the value was 106%. As to `S=C(Nc1cccc(Br)c1)N1CCn2cccc2C1c1cccnc1` (centres undefined), the activation (% of control) is 90.5%. `O=C(N/N=C/c1ccc2c(c1)OCO2)C(=O)N1CCCC1`: the activation (% of control) was 132% (active). For `COc1ccccc1NC(=O)C1=C(C)NC(=O)NC1c1ccc(C)s1` (centres undefined) the value was 99.8%; for `CC(C)CNC(=S)NC(=O)c1ccc(Cl)cc1`, 136% (active). For `Cc1ccc(-n2nc(C)c(/C=N/NC(=O)c3cccs3)c2Cl)cc1` the value was 106%; for `O=C(CS(=O)(=O)Cc1ccccc1)NCC1CCCO1` (centres undefined), 94.5%.

On to `O=C(Nc1ccc2oc(-c3ccccc3F)nc2c1)c1ccco1`, for which the activation (% of control) is 170% (active). In the case of `Cc1c(C(N)=O)sc2ncn(CCOc3ccccc3)c(=O)c12` it was 116%; in that of `O=C(/C=C/c1cnc2ccccc2n1)NC1CCCCCC1`, 142% (active). On to `CCN(CC)N=Nc1cccc(NC(C)=O)c1`, for which the activation (% of control) is 88.6%. For `O=C(OCc1ccc(Br)cc1)c1cccc(-c2nnc(-c3ccccc3)o2)c1` the value was 112%; for `C=CCSc1nc2ccccc2[nH]1`, 109%. For `Cn1c(=O)c2c(nc(N3CCCCCC3)n2CC(=O)c2ccc(Br)cc2)n(C)c1=O` the value was 94.8%; for `c1ccc2cc3c(NCCN4CCOCC4)ccnc3cc2c1`, 137% (active). In the case of `CCCCSc1nc2ccccc2[nH]1` it was 121%.

In the case of `CCOn1c(=O)c(=O)n(O)c2ccccc21`, the activation (% of control) was 95.6%.

Turning to `CC1=NN(c2ccccc2)C(=O)C1C(=O)c1ccc([N+](=O)[O-])cc1` (centres undefined), the activation (% of control) was 94.7%.

For the compound `COc1ccc(C(=O)NC2CCN(C(=S)NCCc3ccccc3)CC2)cc1`, the activation (% of control) is 91.9%. Regarding `O=C(c1ccc(Cl)cc1)c1cnc(Nc2ccccc2)s1`, the activation (% of control) was 119%.

For the compound `COc1ccc2oc(=O)c(C(=O)N3CCCc4ccccc43)cc2c1`, the activation (% of control) is 97.1%. In the case of `Cc1ccc(S(=O)(=O)Nc2nc(C)cc(N/N=C/c3ccc(O)cc3)n2)cc1` it was 95.6%; in that of `COC(=O)c1sccc1NC(=O)c1csc2c1CCCC2`, 106%; in that of `CCOC(=O)c1ccc2c(c1)nc(C)n2CC`, 130% (active). `COc1ccc(C(=O)CSc2nnnn2C)c(OC)c1`: the activation (% of control) is 107%.

`CN(C)C(=O)CSc1n[nH]c(-c2ccco2)n1`: the activation (% of control) was 101%. As for `Cc1nc(C)c(-c2csc(NCCc3ccccc3)n2)s1`, the activation (% of control) is 102%. For `COc1ccc(N=C2SC(C(=O)Nc3ccc(F)cc3)CC(=O)N2C)cc1` (centres undefined) the value was 88.3%. As for `CCOC(=O)C1CCN(c2ccc(C(=O)O)cc2[N+](=O)[O-])CC1`, the activation (% of control) was 98.3%. In the case of `COc1ccc(-c2nn(-c3ccccc3)cc2/C=C\C(=O)N2CCOCC2)cc1[N+](=O)[O-]` it was 102%.

In the case of `O=C(NCCCn1ccnc1)c1cc(-c2ccccc2)on1`, the activation (% of control) is 161% (active).

Regarding `CC(C)Oc1ccc(Cc2n[nH]c(=S)n2Cc2ccccc2)cc1Cl`, the activation (% of control) was 90.5%.

`CN(C)c1ccnc(Nc2ccc(F)cc2)c1C#N`: the activation (% of control) is 98.2%. In the case of `Cc1ccc(N(C(=O)c2ccc(S(=O)(=O)N(C)C)cc2)C2C=CS(=O)(=O)C2)cc1` (centres undefined) it was 96.7%; in that of `Cc1cc(=O)[nH]c(N/N=C/c2c(C)nn(-c3ccccc3Cl)c2Cl)n1`, 100%. In the case of `Cc1cc2nc(-c3ccc(NC(=O)c4cccnc4)cc3)oc2cc1C` it was 137% (active). For `O=C(NC1=NCCS1)[C@H](Cc1ccccc1)N1C(=O)c2ccccc2C1=O` the value was 107%. On to `O=C(/C=C/c1ccc2c(c1)OCO2)NCc1ccc(F)cc1`, for which the activation (% of control) was 101%. In the case of `CCn1c(/C=C/Nc2ccccc2)[n+](CC)c2ccc(C(=O)OCC(F)(F)F)cc21` it was 88.3%. For `Cc1ccc(S(=O)(=O)NCCc2nnc3ccc(SCc4cccnc4)nn23)cc1` the value was 99%. For `Cc1cccc(-n2cnc(C(=O)NNC(=S)Nc3ccccc3)c2)n1` the value was 92%; for `Cc1ccsc1C(=O)N/N=C/c1ccc([N+](=O)[O-])cc1`, 146% (active). As to `Cc1nn2c3cc(N4CCOCC4)ccc3nc2c2ccccc12`, the activation (% of control) is 134% (active). For the compound `COc1ccc(S(=O)(=O)NCC2CCCN(C(=O)c3occc3C)C2)cc1` (centres undefined), the activation (% of control) is 96.8%. As for `C/C(=N\NS(=O)(=O)c1ccc(Cl)cc1)c1ccc(NC(=O)c2ccco2)cc1`, the activation (% of control) was 142% (active). For `CCOC(=O)N1CCN(Cc2nc(Cc3cccc(C(F)(F)F)c3)no2)CC1` the value was 97.5%; for `Cc1ccc(NC(=S)NCc2ccccc2Cl)c(C)c1`, 96.8%; for `O=C(Nc1ccccc1Cl)c1ccc2nsnc2c1`, 133% (active).

Turning to `COc1ccc(C(=O)Nc2ccc(S(=O)(=O)NC(C)C)cc2)cc1`, the activation (% of control) was 93.8%. For `NS(=O)(=O)c1ccc(CCNC(=O)CCCn2c(SCC(=O)N3CCCC3)nc3ccsc3c2=O)cc1` the value was 99.5%; for `Fc1ccc2c(c1)C(c1cccnc1)=NNC(c1cccs1)=N2`, 103%; for `CCNC(=S)N1CCC(c2nc3cc(C)c(C)cc3[nH]2)CC1`, 96.7%. `CCCCNC(=O)Nc1c(C)cc(SC#N)cc1C`: the activation (% of control) was 97.9%. For `O=C(/C=C/c1ccccc1)c1ccoc1`, the activation (% of control) was 98%.

`Cc1cccc(NC(=S)N(CCN(C)C)C(C)c2ccco2)c1` (centres undefined): the activation (% of control) was 97.6%.

For the compound `COc1ccc(-c2noc(-c3ccc(C)cc3)n2)cc1`, the activation (% of control) was 133% (active). For `COc1cc(NC(=O)CSc2nnc3ccc(-c4ccncc4)nn23)cc(OC)c1` the value was 104%. In the case of `CC(=O)Nc1ccc(S(=O)(=O)Nc2nc(-c3ccc(C(C)(C)C)cc3)cs2)cc1` it was 99%; in that of `CCN1CCN(C(=O)CCN2C(=O)c3ccccc3C2=O)CC1`, 96.8%. With `CCCC(=O)Nc1nnc(-c2ccccc2)o1`, the activation (% of control) is 103%.

Turning to `Cc1cc(C)c2nc(NC(=O)c3ccc4c(c3)OCO4)sc2c1`, the activation (% of control) is 98.5%.
